# Test results published in the supplement of paper PMC8728848.
# This excerpt belongs to a sample that is enriched for the strongest signals.
# B1: MGL1 (Mus musculus), P49300 (protein)
# chain: MIYENLQNSRIEEKTQEPGKAPSQSFLWRILSWTHLLLFSLGLSLLLLVVVSVIGSQNSQLRRDLGTLRATLDNTTSKIKAEFQSLDSRADSFEKGISSLKVDVEDHRQELQAGRDLSQKVTSLESTVEKREQALKTDLSDLTDHVQQLRKDLKALTCQLANLKNNGSEVACCPLHWTEHEGSCYWFSESEKSWPEADKYCRLENSHLVVVNSLEEQNFLQNRLANVVSWIGLTDQNGPWRWVDGTDFEKGFKNWAPLQPDNWFGHGLGGGEDCAHITTGGPWNDDVCQRTFRWICEMKLAKES
# Key:
# Experiment in all cases: glycan array binding signal (z-score within array); higher = stronger binding
# Details in all cases: glycan notation: IUPAC condensed, linker removed
# [1] = target: Fuc(a1-2)Gal(b1-4)GlcNAc(b1-2)Man
# Outline: (§1)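 Glycan array data were curated from 3228 arrays in the Consortium for Functional Glycomics database and kept only where the protein sequence was available. Glycan names were converted to IUPAC-condensed notation, and columns mapping to the same glycan were averaged. The binding signal is a within-array Z-score, averaged across arrays of the same protein sequence at different concentrations or buffers and across linkers. Negative Z-scores can be read as non-binding.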
# [2] = target: Fuc(a1-2)Gal(b1-4)[Fuc(a1-3)]GlcNAc(b1-2)[Fuc(a1-2)Gal(b1-4)[Fuc(a1-3)]GlcNAc(b1-4)]Man(a1-3)[Fuc(a1-2)Gal(b1-4)[Fuc(a1-3)]GlcNAc(b1-2)Man(a1-6)]Man(b1-4)GlcNAc(b1-4)GlcNAc
# Outline: as §1
# [3] = target: Fuc(a1-2)Gal6S(b1-4)Glc6S
# Outline: as §1
# [4] = target: Fuc(a1-2)[Gal(a1-3)]Gal(b1-3)GalNAc
# Outline: as §1
# [5] = target: Fuc(a1-2)[Gal(a1-3)]Gal(b1-4)GlcNAc(b1-2)Man(a1-3)[Fuc(a1-2)[Gal(a1-3)]Gal(b1-4)GlcNAc(b1-2)Man(a1-6)]Man(b1-4)GlcNAc(b1-4)[Fuc(a1-6)]GlcNAc
# Outline: as §1
# [6] = target: Fuc(a1-2)[Gal(a1-4)]Gal(b1-4)GlcNAc
# Outline: as §1
# [7] = target: Fuc(a1-2)[GalNAc(a1-3)]Gal(b1-4)GlcNAc(b1-6)GalNAc
# Outline: as §1
# [8] = target: Fuc(a1-3)[Gal(b1-4)]GlcNAc
# Outline: as §1
# [9] = target: Fuc(a1-3)[Gal(b1-4)]GlcNAc(b1-3)Gal(b1-4)[Fuc(a1-3)]GlcNAc
# Outline: as §1
# [10] = target: Fuc(a1-3)[Gal(b1-4)]GlcNAc(b1-3)Gal(b1-4)[Fuc(a1-3)]GlcNAc(b1-3)Gal(b1-4)[Fuc(a1-3)]GlcNAc
# Outline: as §1
# [11] = target: Fuc(a1-3)[Gal(b1-4)]GlcNAc(b1-4)Gal(b1-4)[Fuc(a1-3)]GlcNAc(b1-4)Gal(b1-4)[Fuc(a1-3)]GlcNAc
# Outline: as §1
# [12] = target: Fuc(a1-4)GlcNAc
# Outline: as §1
# [13] = target: Gal(a1-3)Gal(b1-3)[Fuc(a1-4)]GlcNAc(b1-2)Man(a1-3)[Gal(a1-3)Gal(b1-3)[Fuc(a1-4)]GlcNAc(b1-2)Man(a1-6)]Man(b1-4)GlcNAc(b1-4)GlcNAc
# Outline: as §1
# [14] = target: Gal(a1-3)[Gal(a1-4)]Gal(b1-4)GlcNAc
# Outline: as §1
# [15] = target: Gal(a1-4)Gal(b1-3)GlcNAc(b1-2)Man(a1-3)[Gal(a1-4)Gal(b1-3)GlcNAc(b1-2)Man(a1-6)]Man(b1-4)GlcNAc(b1-4)GlcNAc
# Outline: as §1
# [16] = target: Gal(b1-3)Gal
# Outline: as §1
# [17] = target: Gal(b1-3)GalNAc
# Outline: as §1
# [18] = target: Gal(b1-3)[Neu5Ac(a2-6)]GalNAc
# Outline: as §1
# [19] = target: Gal(b1-3)[Neu5Ac(a2-6)]GlcNAc(b1-4)Gal(b1-4)Glc
# Outline: as §1
# [20] = target: Gal(b1-4)GlcNAc(b1-2)Man(a1-3)[Gal(b1-4)GlcNAc(b1-2)Man(a1-6)][Gal(b1-4)GlcNAc(b1-4)]Man(b1-4)GlcNAc(b1-4)[Fuc(a1-6)]GlcNAc
# Outline: as §1
# [21] = target: Gal(b1-4)GlcNAc(b1-2)Man(a1-3)[Man(a1-6)]Man(b1-4)GlcNAc(b1-4)GlcNAc
# Outline: as §1
# [22] = target: Gal(b1-4)GlcNAc(b1-3)Gal(b1-4)GlcNAc(b1-2)Man(a1-3)[Gal(b1-4)GlcNAc(b1-3)Gal(b1-4)GlcNAc(b1-2)Man(a1-6)]Man(b1-4)GlcNAc(b1-4)GlcNAc
# Outline: as §1
# [23] = target: Gal(b1-4)GlcNAc(b1-3)Gal(b1-4)GlcNAc(b1-3)Gal(b1-4)GlcNAc(b1-2)Man(a1-3)[Gal(b1-4)GlcNAc(b1-3)Gal(b1-4)GlcNAc(b1-3)Gal(b1-4)GlcNAc(b1-2)Man(a1-6)]Man(b1-4)GlcNAc(b1-4)GlcNAc
# Outline: as §1
# [24] = target: Gal(b1-4)GlcNAc(b1-3)Gal(b1-4)GlcNAc(b1-3)Gal(b1-4)GlcNAc(b1-3)Gal(b1-4)GlcNAc(b1-3)Gal(b1-4)GlcNAc(b1-2)Man(a1-3)[Gal(b1-4)GlcNAc(b1-3)Gal(b1-4)GlcNAc(b1-3)Gal(b1-4)GlcNAc(b1-3)Gal(b1-4)GlcNAc(b1-3)Gal(b1-4)GlcNAc(b1-2)Man(a1-6)]Man(b1-4)GlcNAc(b1-4)GlcNAc
# Outline: as §1
# [25] = target: Gal(b1-4)GlcNAc(b1-3)[Fuc(a1-3)GlcNAc(b1-6)]Gal(b1-4)Glc
# Outline: as §1
# [26] = target: Gal6S(b1-4)Glc
# Outline: as §1
# [27] = target: GalNAc(b1-4)GlcNAc(b1-2)Man(a1-3)[GalNAc(b1-4)GlcNAc(b1-2)Man(a1-6)]Man(b1-4)GlcNAc(b1-4)GlcNAc
# Outline: as §1
# [28] = target: GalNAc(b1-6)GalNAc
# Outline: as §1
# [29] = target: GalNAc6S(b1-4)GlcNAc
# Outline: as §1
# [30] = target: Glc(a1-6)Glc(a1-6)Glc(a1-6)Glc
# Outline: as §1
binder,measurement,setting,value
B1,glycan array binding signal (z-score),[1],0.007
same,glycan array binding signal (z-score),[2],0.824
same,glycan array binding signal (z-score),[3],0.081
same,glycan array binding signal (z-score),[4],-0.265
same,glycan array binding signal (z-score),[5],-1.16
same,glycan array binding signal (z-score),[6],1.45
same,glycan array binding signal (z-score),[7],0.044
same,glycan array binding signal (z-score),[8],5.46
same,glycan array binding signal (z-score),[9],3.95
same,glycan array binding signal (z-score),[10],5.1
same,glycan array binding signal (z-score),[11],9.12
same,glycan array binding signal (z-score),[12],0.064
same,glycan array binding signal (z-score),[13],-0.177
same,glycan array binding signal (z-score),[14],1.06
same,glycan array binding signal (z-score),[15],2.41
same,glycan array binding signal (z-score),[16],-0.039
same,glycan array binding signal (z-score),[17],-0.112
same,glycan array binding signal (z-score),[18],-0.361
same,glycan array binding signal (z-score),[19],0.273
same,glycan array binding signal (z-score),[20],3.48
same,glycan array binding signal (z-score),[21],0.201
same,glycan array binding signal (z-score),[22],2.62
same,glycan array binding signal (z-score),[23],3.01
same,glycan array binding signal (z-score),[24],2.31
same,glycan array binding signal (z-score),[25],4.54
same,glycan array binding signal (z-score),[26],0.208
same,glycan array binding signal (z-score),[27],0.218
same,glycan array binding signal (z-score),[28],-0.374
same,glycan array binding signal (z-score),[29],0.509
same,glycan array binding signal (z-score),[30],-0.085
